# Experimental data reported in PubChem BioAssay AID602208 (Johns Hopkins Ion Channel Center, 2012).
# Results with a measured potency or affinity are listed apart. Activity calls are given as the source filed them.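 The calls were made as follows: active = average duplicate choline uptake below buffer control mean minus 3 SD, with a fitted dose curve; inactive = the rest.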
# Molecular target: High affinity choline transporter 1 (Homo sapiens) (UniProt Q9GZV3)
# Experiment: human choline transporter radiolabel uptake blockers – cell-based, 3H-choline uptake, CHT LV-AA trafficking mutant, CRC, dose response (AID 602208)
# Conditions: HEK293 CHT LV-AA cells
# Chain of High affinity choline transporter 1 (Homo sapiens) (Q9GZV3 whole entry, looked up): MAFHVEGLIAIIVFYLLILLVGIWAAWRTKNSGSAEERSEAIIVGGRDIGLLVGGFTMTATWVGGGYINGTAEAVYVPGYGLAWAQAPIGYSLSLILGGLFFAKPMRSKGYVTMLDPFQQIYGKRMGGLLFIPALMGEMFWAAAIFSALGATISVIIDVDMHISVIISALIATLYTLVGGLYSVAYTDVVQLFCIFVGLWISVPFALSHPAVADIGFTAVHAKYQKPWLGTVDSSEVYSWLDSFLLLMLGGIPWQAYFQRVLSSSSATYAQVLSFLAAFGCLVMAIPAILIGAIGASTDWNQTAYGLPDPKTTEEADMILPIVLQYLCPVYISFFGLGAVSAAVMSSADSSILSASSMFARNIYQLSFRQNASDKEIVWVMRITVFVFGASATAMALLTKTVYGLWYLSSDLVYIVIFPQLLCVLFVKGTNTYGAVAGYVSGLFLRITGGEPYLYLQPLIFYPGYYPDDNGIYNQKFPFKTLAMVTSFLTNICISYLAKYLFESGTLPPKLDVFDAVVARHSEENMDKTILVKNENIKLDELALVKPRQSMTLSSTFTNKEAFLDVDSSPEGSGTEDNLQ
row,Compound,outcome
1,Cc1cc(NS(=O)(=O)c2ccc(NC(=O)C(C)Oc3cccc(C)c3C)cc2)nc(C)n1 (configuration not stated),inactive
2,CC1CCCCC1NC(=O)c1cccc(S(=O)(=O)N2CCN(C)CC2)c1 (configuration not stated),inactive
3,CCN(CC)S(=O)(=O)c1cc(C(=O)Nc2nncs2)c(Cl)cc1Cl,inactive
4,CCc1cccc(CC)c1NC(=O)c1cccc(S(=O)(=O)N2CCN(C)CC2)c1,inactive
5,COc1cc(NS(=O)(=O)c2ccc(NC(=O)c3ccc(Cl)cc3Cl)cc2)ncn1,inactive
6,Cc1cc(C)c(C(=O)Nc2ccc(S(=O)(=O)Nc3ccccn3)cc2)c(C)c1,inactive
7,Cc1cc(NS(=O)(=O)c2ccc(NC(=O)c3ccc(Cl)cc3Cl)cc2)no1,inactive
